# PubChem BioAssay AID485281 (National Center for Advancing Translational Sciences (NCATS), 2010)
# The whole screen tested about 350,000 compounds, of which about 260 (0.074%) were called active. Inconclusive results (about 8%) are left out. Only a selection was taken, and actives are over-represented in it overall. Unmarked numbers belong to inactive results. The call rests on the fitted dose curve; in most records, active means well fitted inhibition curve with a large enough effect; inconclusive means small, poorly fitted or top-dose-only effect; inactive means no such curve, though single readings can be large or run the other way.
# Biological target: Ferritin light chain (Equus caballus) (UniProt P02791)
# Sequence (P02791 2-175 limits assumed): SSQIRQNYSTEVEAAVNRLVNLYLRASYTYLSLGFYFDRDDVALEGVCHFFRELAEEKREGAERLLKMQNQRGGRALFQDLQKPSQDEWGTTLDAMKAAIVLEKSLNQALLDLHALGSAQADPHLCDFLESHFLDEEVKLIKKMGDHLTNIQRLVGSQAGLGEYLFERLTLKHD
# Assay: qHTS Assay for Identification of Novel General Anesthetics; further: nearly all actives have a fitted effect of over 20% in size
# Conditions: apoferritin/1-aminoanthracene competitive binding, fluorescence; series mostly up to 77.5 µM; activity change, negative = displacement: at the top concentration
# Source text: Source: NIH Chemical Genomics Center [NCGC]
# Assay Submitter: Roderic Eckenhoff, University of Pennsylvania
# Screening Center PI: Christopher P. Austin, NIH
# Probe Development: NIH Chemical Genomics Center [NCGC]
# Anesthetic development has remained a largely empirical process. There are growing concerns about the cognitive effects of known general anesthetics and acceleration of the onset of neurodegenerative disease. The compounds' toxicity and multiple specific binding targets in the mammalian brain [4] has made them less attractive as drug leads. In this assay, a GABAergic mimetic model system, apoferritin and a profluorescent 1-aminoanthracene ligand (1-AMA), was used to construct a competitive binding assay for identification of novel general anesthetics. The assay was validated for 1-AMA using other known anesthetics, such as isoflurane (CID:3763) and propofol (CID: 4943), [6].
# [1] S.L. Bianchi, T. Tran, C. Liu, S. Lin, Y. Li, J.M. Keller, R.G. Eckenhoff, and M.F. Eckenhoff, Brain and behavior changes in 12-month-old Tg2576 and nontransgenic mice exposed to anesthetics. Neurobiol Aging 29 (2008) 1002-10.
# [2] Z. Xie, Y. Dong, U. Maeda, R.D. Moir, W. Xia, D.J. Culley, G. Crosby, and R.E. Tanzi, The inhalation anesthetic isoflurane induces a vicious cycle of apoptosis and amyloid beta-protein accumulation. J Neurosci 27 (2007) 1247-54.
# [3] P. Honegger, and J.M. Matthieu, Selective toxicity of the general anesthetic propofol for GABAergic neurons in rat brain cell cultures.
# [4] M.F. Eckenhoff, K. Chan, and R.G. Eckenhoff, Multiple specific binding targets for inhaled anesthetics in the mammalian brain. J Pharmacol Exp Ther 300 (2002) 172-9.
# [5] C.A. Butts, J. Xi, G. Brannigan, A.A. Saad, S.P. Venkatachalan, R.A. Pearce, M.L. Klein, R.G. Eckenhoff, and I.J. Dmochowski, Identification of a fluorescent general anesthetic, 1-aminoanthracene. Proc Natl Acad Sci U S A 106 (2009) 6501-6.
# [6] W.A. Lea, J. Xi, A. Jadhav, L. Lu, C.P. Austin, A. Simeonov, and R.G. Eckenhoff, A high-throughput approach for identification of novel general anesthetics. PLoS One 4 (2009) e7150.
# Three uL of reagents (free 1-AMA (50% saturated solution of 1-aminoanthracene
# in PBS) in columns 3, 4 as negative control and 1-AMA/apoferritin mixture (10 uM horse-spleen apoferritin in 50% saturated 1-aminoanthracene in PBS) in columns 1, 2, 5-48) was dispensed into 1536-well Greiner black assay plates. Compounds (23 nL) were transferred via Kalypsys pintool equipped with 1,536-pin array (10 nL slotted pins, V&P Scientific, San Diego, CA). Titration of the positive control, propofol, were delivered via pin transfer from separate control plates to the 2nd column of each assay plate. The starting concentration of the control, dissolved in DMSO, was at 160 mM, followed by two-fold dilution points in duplicate, for a total of 16 concentrations. The plates were incubated for 10 min at room temperature, and then read on an EnVision HTS multilabel reader (Perkin-Elmer, Waltham, MA) (end point read, 3 min/plate) using Fura2 BFP excitation filter (380 nm, bandwidth 10 nm) and fluorescein emission filter (535 nm, bandwidth 25 nm) set. A LANCE/DELFIA dichroic mirror with a cutoff wavelength at 400 nm was used to maximize signal accuracy and strength. […] Activity was computed as the normalized fluorescence response relative to free 1-AMA and 1-AMA/apoferritin complex values. […]
# On the % scale 0 is the no-effect control and ±100 the full control effect; potency means the concentration at half of the fitted maximal effect.
Structure (SMILES),Potency,"activity change, negative = displacement [%]"
N[C@@H](Cc1c[nH]c2ccccc12)c1nnc(SCc2c(F)cccc2Cl)o1,28.2 µM (active),–
C[C@H]1C/C=C/[C@@H]2[C@@H]3O[C@]3(C)[C@@H](C)[C@H]3[C@H](Cc4ccccc4)NC(=O)[C@]32OC(=O)O/C=C/[C@](C)(O)C1=O,–,-9.63
CCOCCCNC(=O)c1c(NC(=O)c2nc(SC)ncc2Cl)sc2c1CCCC2,–,173
COC(=O)c1ccccc1NC(=O)c1cc(-c2ccccc2O)no1,–,164
CCc1ccccc1NC(=O)c1sc2nc3c(cc2c1N)CN(Cc1ccccc1)CC3,–,62.1
